Data reported in PubChem BioAssay (NCI).
Compounds without any hit were thinned out: in the full panel of roughly 79,000, 15% have a hit. A number with no mark means an inactive call. Activity calls are given as the source filed them. Rule as the data show it: active = growth inhibition above about 70%; inactive = the rest.

Columns and labels:
[1] = NCI Yeast Anticancer Drug Screen. Data for the rad50 strain (AID 155);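 also: 0% = growth of vehicle-only cultures of the same strain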; settings: S. cerevisiae rad50 strain growth inhibition; at 50.0 µM; hits give high values
How it was run: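 DNA repair mutant yeast, compound exposure, growth read-out; inhibition is taken relative to vehicle.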

[2] = NCI Yeast Anticancer Drug Screen. Data for the mec2-1 strain (AID 157); settings: S. cerevisiae mec2-1 strain, at 50.0 µM, hits give high values
How it was run: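 Vehicle-treated cultures served as reference for growth inhibition of compound-exposed mec2-1 yeast.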

[3] = NCI Yeast Anticancer Drug Screen. Data for the sgs1 mgt1 strain (AID 161);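 also: 0% = growth of cultures given vehicle only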; settings: S. cerevisiae sgs1 mgt1 strain, at 50.0 µM, hits give high values
How it was run: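 Mutant yeast exposed to compound; growth scored against vehicle-only wells.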

[4] = NCI Yeast Anticancer Drug Screen. Data for the cln2 rad14 strain (AID 165);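 also: 0% = growth equal to vehicle treated cultures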; settings: S. cerevisiae cln2 rad14 strain, at 50.0 µM, hits give high values
How it was run: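 Each compound was tested on cln2 rad14 yeast. Inhibition of growth was calculated against vehicle-exposed controls.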

[5] = NCI Yeast Anticancer Drug Screen. Data for the bub3 strain (AID 167); settings: S. cerevisiae bub3 mutant strain, at 50.0 µM, hits give high values
How it was run: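 In this screen, a yeast mutant lacking normal mitotic checkpoint function is challenged with compound. Relative growth versus vehicle gives the inhibition value.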

[6] = NCI Yeast Anticancer Drug Screen. Data for the mlh1 rad18 strain (AID 175); settings: S. cerevisiae mlh1 rad18 strain growth inhibition; at 50.0 µM; hits give high values
How it was run: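 Vehicle-treated cultures served as the reference for growth inhibition in a yeast strain carrying DNA damage repair alterations exposed to each compound.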

Row | SMILES | growth inhibition [1] | growth inhibition [2] | growth inhibition [3] | growth inhibition [4] | growth inhibition [5] | growth inhibition [6]
1 | Oc1ccc(Oc2cc3c(cc2Oc2ccc(O)cc2)-c2nc-3nc3[nH]c(nc4nc(nc5[nH]c(n2)c2cc(Oc6ccc(O)cc6)c(Oc6ccc(O)cc6)cc52)-c2cc(Oc5ccc(O)cc5)c(Oc5ccc(O)cc5)cc2-4)c2cc(Oc4ccc(O)cc4)c(Oc4ccc(O)cc4)cc32)cc1 | -94.7% | -56.7% | -119% | -99.7% | -80.5% | -104%
2 | CC(=O)OCCOC(C)=O | 15.2% | 4.35% | -5.1% | 19.9% | 21.3% | 1.45%
3 | CCOc1ccc(NC(=O)COc2ccc(Cl)cc2Cl)cc1 | 14.9% | 22.3% | 23.5% | 18.4% | 26.1% | 14.9%
4 | O=C(/C=C/c1ccccc1)N(Cc1ccccc1)c1ccccc1 | 94.3% (active) | 96.7% (active) | 96.7% (active) | 93.5% (active) | 95.2% (active) | 95.6% (active)
5 | CCC1=CCC(P(=O)(c2ccccc2)c2ccccc2)CC1C (configuration not stated) | -28.8% | -16.4% | -0.15% | 12.6% | 0.15% | -19.8%
6 | O=c1[nH]nc(-c2ccccc2)n1-c1ccncc1 | -4.65% | 0.3% | -6.45% | -4.65% | 12.7% | 0.65%
7 | CNc1nc2c(s1)c1c(O)c3c(O)c(C)c4c(c32)C(=O)C(C)(O/C=C/C(OC)C(C)C(OC(C)=O)C(C)C(O)C(C)C(O)C(C)/C=C/C=C(/C)C(=O)N1)O4 (configuration not stated) | 14.1% | 13.8% | 9.1% | 9.7% | 21.2% | 20.5%
8 | CCCCOC(=O)C(=O)C(CC(CC)C(=O)c1ccccc1)C(=O)C=C(C)C (configuration not stated) | -28.9% | -8.5% | -9.55% | -15.2% | -13.6% | 15.2%
9 | COc1cc([N+](=O)[O-])c2[nH]c(=O)ccc2c1 | -11.7% | 19.7% | -4.5% | -7.2% | -2.05% | 3.45%
10 | COc1ccc(CC2Cc3ccccc3CC(=O)N2)cc1OC (configuration not stated) | 36.5% | -54.3% | -4.4% | 3.65% | 25.6% | -38.1%
11 | Nc1nc(=O)n(CCCCCCc2ccccc2)cc1-c1ccc(Cl)c(Cl)c1 | -4.75% | -8.95% | 8% | 83.7% (active) | 3.65% | 0.45%
12 | CCCOc1ncnc2nc[nH]c12 | 7.3% | -6.05% | 1.55% | -6.4% | 5.3% | 19.7%
13 | c1cc2c3c(cccc3c1)-c1nc3ccccc3nc1-2 | -5.1% | -21.4% | -5.2% | 4.05% | 0.2% | 19.8%
14 | CCO[Si](OCC)(OCC)c1ccccc1 | -28.7% | -21.3% | -10.7% | -5.85% | -14.5% | -15.8%
15 | C=CCC(C(=O)NC(N)=O)c1ccccc1 (configuration not stated) | 3.9% | -7.65% | -11.3% | 19.5% | 8.05% | 0.35%
16 | CC(C)/C=N/N(CCOC(=O)Nc1cccc2ccccc12)C(=O)Nc1cccc2ccccc12 | -4.95% | -15.1% | 1.75% | -19.8% | -8.15% | 14.8%
17 | CC(=O)OC(C)(C)c1ccc2c(c1)C(=O)C[C@@H]1[C@](C)(C#N)CCC[C@]21C | 46.6% | 0.3% | -2.75% | -5.35% | 52.1% | 35.5%
18 | CC(C)NC(=O)C(C(C)C)C(C)(C)C (configuration not stated) | -2.95% | 5.25% | 1.35% | 12.1% | 9.2% | -2.15%
19 | COc1c(O)c2c3c(cc(C)cc3c1C(C)C)OC2 | 93.3% (active) | 94.5% (active) | 94.3% (active) | 93.1% (active) | 93.4% (active) | 93.1% (active)

Row | SMILES | growth inhibition [1] | growth inhibition [2] | growth inhibition [3] | growth inhibition [4] | growth inhibition [5] | growth inhibition [6]
20 | COc1ccc(-c2c(C(C)=O)c(-c3ccccc3)n(C3OC(COC(C)=O)C(OC(C)=O)C(OC(C)=O)C3OC(C)=O)c(=S)c2C#N)cc1 (configuration not stated) | -17.7% | -25.9% | -26.1% | 7.85% | 0.75% | -36.2%
21 | CNC1C(CO)OC(OC)C1O (configuration not stated) | 10.8% | 12% | 7.1% | 8% | 1.2% | -2.85%
22 | OC/C(Cc1cccc(O)c1)=C(/CO)Cc1cccc(O)c1 | 5.5% | 7.3% | 6.7% | 3.45% | 10.4% | 8.8%
23 | CCCCCCC(=O)/C=C/c1ccc(OC)cc1 | -12.5% | -6.55% | -14% | 3.6% | -11.6% | -16.1%
24 | [N-]=[N+]=Nc1cc(=O)n(-c2ccccc2)c2ccccc12 | -17.2% | -22.7% | -24.6% | -2.8% | -3.75% | -22.3%
25 | CSc1nc(=O)cnn1C | -22.3% | -8.6% | -15.6% | -0.5% | -49.2% | -5.35%
26 | O=c1/c(=C/c2ccccc2[N+](=O)[O-])sc2nnc(-c3cccnc3)n12 | 11.7% | 6.45% | 12.8% | 21.1% | 11.8% | 1.4%
27 | CCCCCOC(=O)c1cccc(C)c1 | 3.7% | 10.5% | -5.2% | -4.7% | -1.65% | 2.5%
28 | COc1ccc2ccccc2c1C(=O)/C=C/c1ccccc1 | 35% | 33.6% | 38.9% | 47.8% | 58.8% | 39.4%
29 | Cn1c2ccccc2n2c(=O)c(-c3ccc(Cl)cc3)nnc12 | -4.95% | 10.9% | -5.15% | -6.15% | -11.2% | -35.4%
30 | CCCCCCO[Si](OCCCCCC)(OCCCCCC)OCCCCCC | -35.1% | -32.4% | -10.8% | 17.4% | -17.8% | -17.4%
31 | N#CCc1n[nH]c(Cc2ccccc2)n1 | 2.35% | 6.6% | 3.9% | 7.6% | 0.8% | 12.4%
32 | Cc1ccc2cccc(OC(=O)Nc3cc(Cl)c(Cl)cc3Cl)c2n1 | -5.7% | -17.8% | 4.5% | -4.8% | -14.2% | 3.9%
33 | COc1cc2c(cc1OC)C(=O)N(c1ccc(OCCN3CCCC3)cc1)C2=O | -20.7% | -17.9% | 4.7% | 19.4% | 15.8% | -10.4%
34 | CCOC(=O)C(=CNc1cccc(Cl)c1)C(=O)OCC | -2.8% | -11.4% | -18.9% | -26.9% | 32.2% | -19.9%
35 | O=C1CCC2=C(N1)C(=O)C=CC2=O | 1.8% | 13.2% | -13.2% | -32% | -8.35% | 10.9%
36 | NC(=O)c1ccc(S(=O)(=NS(=O)(=O)c2ccccc2)c2ccc(C(N)=O)cc2)cc1 | 4.2% | -8.4% | -11.8% | -62.8% | -25.6% | -1.6%
37 | Cn1nc(-c2ccccc2)c(-c2ccccc2)c(C#N)c1=O | 0.05% | -3.55% | 0.4% | -22.6% | -1.8% | 0.8%
